# Data taken from PubChem BioAssay (NCI).
# The panel holds about 83,000 compounds, 20% with a hit somewhere; the sample as a whole holds those more often.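 Growth was measured after 48 h exposure to one concentration of compound in 96-well plates. Values under 10 count as active.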 A number with no mark means an inactive call. Activity calls are given as the source filed them.
# How the values were obtained:
# Test in all cases: NCI-60 one-dose screen, 48 h (100 = growth as untreated, 0 = no growth, -100 = all killed)
# Conditions in all cases: 10 µM unless noted
# HCT-15 colon = tested on: HCT-15 colon
# HT29 colon = tested on: HT29 colon
# SNB-75 CNS = tested on: SNB-75 CNS
# SNB-19 CNS = tested on: SNB-19 CNS
# U251 CNS = tested on: U251 CNS
# PC-3 prostate = tested on: PC-3 prostate
# SK-MEL-5 melanoma = tested on: SK-MEL-5 melanoma
# UACC-62 melanoma = tested on: UACC-62 melanoma
# LOX IMVI melanoma = tested on: LOX IMVI melanoma
# SK-MEL-28 melanoma = tested on: SK-MEL-28 melanoma
# SK-MEL-2 melanoma = tested on: SK-MEL-2 melanoma
# EKVX NSCLC = tested on: EKVX NSCLC
# SN12C renal = tested on: SN12C renal
# UO-31 renal = tested on: UO-31 renal
# TK-10 renal = tested on: TK-10 renal
# ACHN renal = tested on: ACHN renal
# CAKI-1 renal = tested on: CAKI-1 renal
# A498 renal = tested on: A498 renal
# CCRF-CEM leukemia = tested on: CCRF-CEM leukemia
# MOLT-4 leukemia = tested on: MOLT-4 leukemia
SMILES,growth (HCT-15 colon),growth (HT29 colon),growth (SNB-75 CNS),growth (SNB-19 CNS),growth (U251 CNS),growth (PC-3 prostate),growth (SK-MEL-5 melanoma),growth (UACC-62 melanoma),growth (LOX IMVI melanoma),growth (SK-MEL-28 melanoma),growth (SK-MEL-2 melanoma),growth (EKVX NSCLC),growth (SN12C renal),growth (UO-31 renal),growth (TK-10 renal),growth (ACHN renal),growth (CAKI-1 renal),growth (A498 renal),growth (CCRF-CEM leukemia),growth (MOLT-4 leukemia)
CCN1CCN(Cc2ccc(C(=O)Nc3ccc(C)c(Oc4ccc(-c5[nH]nc6ncnc(N)c56)cc4)c3)cc2C(F)(F)F)CC1,68.6%,17%,95.8%,101%,89.4%,70.7%,76.1%,89.1%,57.2%,75.4%,90%,106%,86.5%,84.4%,117%,91.9%,88.3%,98.4%,31%,67.4%
O=C(CSc1nnc(-c2ccc(Cl)cc2)n1-c1ccccc1)Nc1cccc(Cl)c1,79.5%,71.6%,42.5%,80.2%,50.2%,75.5%,96.4%,97.7%,7.5% (active),97.8%,101%,62.3%,25.4%,12.6%,75.1%,9.9% (active),64.9%,95.9%,78.3%,85.6%
COc1ccc(C(=O)Nc2ncc(Cc3ccccc3Cl)s2)cc1,9.87% (active),-16.6% (active),28.8%,23.7%,14.6%,29.7%,2.6% (active),35.7%,1.15% (active),64%,-1.02% (active),41.7%,32.7%,38.1%,64.3%,32.5%,36.4%,-8.09% (active),18.7%,13.8%
COc1ccc(-c2nn(-c3ccc(S(C)(=O)=O)cc3)cc2/C=N/O)cc1,103%,106%,127%,105%,106%,102%,98.7%,96.6%,102%,96.1%,109%,104%,98.9%,97%,124%,95.3%,111%,116%,99.6%,103%
Cc1ccc(NC(=O)c2ccc(CN3CCOCC3)c(C(F)(F)F)c2)cc1Oc1ccc(-c2[nH]nc3ncnc(N)c23)cc1,40.5%,37%,112%,95.5%,66.9%,43.4%,16.3%,19.4%,59.1%,47.8%,59.6%,65.6%,82.3%,54.6%,80%,58.2%,39.2%,87.3%,47.8%,46.3%
CCn1c(SCC(=O)Nc2cccc(C(=O)/C=C/c3ccc(C)cc3)c2)nc2ccccc2c1=O,49.2%,65.8%,93.3%,81.2%,80.1%,60.7%,90%,70.1%,37.6%,95.8%,108%,98.8%,88%,58.9%,120%,92.2%,80.2%,94.2%,67.4%,88%
O=C(Nc1nonc1-c1ccccc1)c1ccc(C(F)(F)F)cc1,80.6%,103%,104%,62%,70.1%,71.7%,65.6%,56%,-46.7% (active),77.5%,65.3%,84.6%,71.7%,91.4%,146%,82.1%,85.5%,95.6%,50.8%,69.1%
COc1cc(-c2nnc(SCc3ccc(O)c4ncccc34)n2-c2ccccc2)cc(OC)c1OC,12.8%,16.7%,-6.25% (active),9.25% (active),4.28% (active),15.4%,-62.4% (active),-37.4% (active),-22.2% (active),17.9%,24.6%,4.34% (active),8.79% (active),-30.2% (active),15.2%,4.84% (active),1.72% (active),1.54% (active),5.95% (active),4.98% (active)
CCCCCCCn1cc2c(N[C@H](C)c3ccccc3)ncnc2n1,91.5%,113%,92.2%,94.3%,102%,92.6%,109%,80.6%,99.2%,108%,123%,88.2%,99.2%,78.3%,126%,102%,88.2%,87.6%,99.6%,102%
COc1ccc(/C=C/C(=O)c2cccc(NC(=O)CSc3nc4ccccc4c(=O)n3-c3ccccc3)c2)cc1OC,89.5%,112%,86.2%,93.4%,101%,97%,99%,89.9%,91.5%,115%,104%,103%,105%,91.9%,125%,100%,88%,99.4%,115%,91.1%
CNC(=O)c1cc(-c2ccc(NS(=O)(=O)c3ccc(C)cc3)cc2)nc2cccnc12,105%,109%,104%,99.8%,101%,99.7%,103%,90.4%,100%,119%,102%,95.9%,103%,81.5%,118%,104%,94.4%,106%,109%,100%
COc1ccc(Cn2cc3c(c2-c2cc(OC)c(OC)c(OC)c2)CCc2c(CN4CCOCC4)noc2-3)cc1,15.3%,11.7%,18%,27.1%,27.9%,31.9%,17.3%,19.1%,33.5%,60.7%,62.4%,43.4%,31.6%,39.5%,90.1%,43.4%,44.6%,-0.0936% (active),16.3%,22.7%
CCNC(=O)N1CCc2cc(OC)c(OCCc3ccc(OC)cc3)cc2C1c1ccc(Cl)cc1C (stereo not given),9.66% (active),2.45% (active),37.9%,26%,13.1%,26.1%,-10.8% (active),22.8%,8.72% (active),43.3%,14.7%,37%,18.6%,28.2%,54.2%,23.1%,23.3%,-12.8% (active),38.2%,23.6%
CN1CCN(Cc2ccc(NC(=O)c3cncc(C#Cc4cnc5ccc(NCCCO)nn45)c3)cc2C(F)(F)F)CC1,1.94% (active),-2.42% (active),-70.8% (active),-0.64% (active),-68% (active),-19.2% (active),-87% (active),-14.1% (active),-86.3% (active),-21% (active),-90.8% (active),-3.09% (active),15.6%,-1.42% (active),-28.7% (active),3.14% (active),-1.99% (active),-98.8% (active),6.66% (active),8.92% (active)
CCO/C=N/C1=C(C#N)C(c2ccc(OC)cc2)c2sc3c(CC)cccc3c2O1 (stereo not given),22.4%,13.1%,-0.25% (active),37.8%,27.3%,26.9%,17.6%,27.6%,26%,67.2%,41.4%,47.5%,43.6%,48.1%,69.3%,46.8%,50%,6.97% (active),22.4%,26.8%
C#C[C@]1(O)CC[C@H]2[C@@H]3CC=C4c5sc(-c6ccc(C)cc6)nc5CC[C@]4(C)[C@H]3CC[C@@]21C,-2.81% (active),98%,-8.57% (active),10.9%,8.46% (active),-19.9% (active),-75.7% (active),2.15% (active),-60.8% (active),-57.2% (active),-2.55% (active),54%,59%,-7.05% (active),77.4%,21.5%,8.16% (active),113%,6.48% (active),-2.14% (active)
